Source: PubChem
HSD17B inh: inhibitors of human HSD17B10 dehydrogenase | Q99714 | recombinant HSD17B10, NADH fluorescence kinetic | Potency, µM (titrated, usually from 57.1 µM), hits mostly inhibitors | 7.6% of 75,000 active;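 also: the protocol describes HADH2 (HSD17B10) and not the HSD17B4 of the title; nearly all actives have a fitted effect of over 70% in size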
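Activity followed as NADH fluorescence increase (ex 360, em 450 nm) every 30 seconds for 4 min, using final 90 uM beta-hydroxybutyryl CoA and 1 mM NAD+. Recombinant His-tagged enzyme, 20 nM, pH 9.0 Tris buffer, 15 min compound preincubation.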
4-MU autofl: 4-MU region autofluorescence. compound autofluorescence, 340/450 nm, 4-MU equivalents; hits give high values. max dye-equivalent concentration, M. 11% of 59,000 active. AID 589; in the data active = max dye-equivalent concentration above about 10 nM; inconclusive = mostly about 1.1 nM to 9.6 nM
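Compounds in 100 mM Tris, pH 8.0, incubated 15 min at room temperature, then fluorescence read at 340 nm excitation/450 nm emission. Signal converted to 4-MU dye-equivalent concentration using an on-plate six-point 4-MU standard curve.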
A350 fluor: A350 region autofluorescence; Compound autofluorescence, 340/450 nm, Alexa 350 dye-equivalents; hits give high values; max dye-equivalent concentration, M; 11% of 59,000 active; AID 590; in the data active = max dye-equivalent concentration above about 10 nM; inconclusive = mostly about 1.1 nM to 9.6 nM
CRE Fsk mod: alters forskolin-stimulated CRE reporter signaling in CHO cells; CHO CRE-bla reporter (cAMP response element driving beta-lactamase), forskolin EC10, beta-lactamase ratio; Potency, µM (titrated, usually from 38.2 µM), most hits filed as activators; 2.5% of 71,000 active; AID 662; active = well fitted activation curve with a large enough effect in the signal ratio, with a control signal flat, not every such curve was filed as active; inconclusive = small, poorly fitted or top-dose-only effect, or effect the other way, or a change in a side signal; the % refers to the signal ratio
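Using CellSensor CRE-bla CHO cells in Opti-MEM with 0.5% dialyzed FBS, compounds were titrated with EC10 NKH 477 for 3 h at 37 °C. CCF4 ratio (460/530 nm) gave %Activity; AC50 derived.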
AID923: qHTS Assay for Allosteric/Competitive Inhibitors of Caspase-1: Spectroscopic Profiling in AFC Spectral Region. Potency, µM (top dose mostly 57.5 µM), hits mostly activators. 1.1% of 75,000 active. compound fluorescence, AFC spectral region (405/520 nm)
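Titrations up to 57 uM read every 20 sec for 3 min (405/520 nm) with 50 nM caspase 1 and 5 uM Ac-WEHD-AFC, pH 7.5 HEPES buffer. Fluorescence-vs-time intercept gave baseline, scaled against on-plate AFC standard.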
HADH2 inhib: HADH2 (human) dehydrogenase inhibition; recombinant HADH2, NADH fluorescence, beta-hydroxybutyryl-CoA; Potency, µM (series often up to 57.1 µM), actives largely listed as inhibitors; 3.4% of 73,000 active; AID 886; Q99714; also: nearly all actives have a fitted effect of over 60% in size
Target sequence (Q99714 whole entry, looked up, one chain of several): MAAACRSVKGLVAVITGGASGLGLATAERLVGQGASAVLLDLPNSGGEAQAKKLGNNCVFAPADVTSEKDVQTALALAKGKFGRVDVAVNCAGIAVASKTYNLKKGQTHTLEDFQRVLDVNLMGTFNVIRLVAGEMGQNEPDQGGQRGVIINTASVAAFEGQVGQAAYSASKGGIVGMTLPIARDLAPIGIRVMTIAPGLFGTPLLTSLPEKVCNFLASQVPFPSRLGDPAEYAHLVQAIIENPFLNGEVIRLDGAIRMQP
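NADH fluorescence (ex 360/em 450 nm) read every 30 s for 4 min; activity taken as last-minus-first time point difference. Enzyme 20 nM, NAD+ 1 mM, beta-hydroxybutyryl-CoA 90 uM, pH 9.0 Tris buffer.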
Numbers stand for hits; – = inactive; ? = inconclusive; · = no result shown; [ ] = remark or other dose. In the library only some 14% were active in any assay of this set; here they are far more common. Unless noted, calls follow the shape of the dose curve; as a rule, active = well fitted curve in the direction sought with a large enough effect; inconclusive = small, poorly fitted or top-dose-only effect, or another doubt; inactive = no such curve, though single readings can be large; an effect the other way counts as inactive or inconclusive.

SMILES	HSD17B inh	4-MU autofl	A350 fluor	CRE Fsk mod	AID923	HADH2 inhib
COC(=O)[C@@H]1[C@@H]2C[C@H]3c4[nH]c5cc(OC)ccc5c4CCN3C[C@@H]2C[C@H](OC(=O)c2cc(OC)c(OC)c(OC)c2)[C@H]1OC	–	2e-08M	1.6e-08M	–	–	–
COc1cc(OC)c(C2CC(=O)N3CN(c4ccc(C)cc4)CSC3=C2C#N)cc1OC (stereo unspecified)	25µM	–	–	–	–	?
Cn1c(-c2ccc3c(c2)OCO3)cnc1N	–	–	–	–	–	–
Cc1cc(C)n(-c2nc(NCC3CCCO3)c3c4c(sc3n2)COC(C)(C)C4)n1 (stereo unspecified)	25µM	2.9e-07M	3.8e-07M	13µM	–	–
CCOc1ccc(-c2noc(CCC(N)=O)n2)cc1OCC	–	–	?	?	–	–
O=C(Cn1cnc2c(cnn2-c2ccccc2)c1=O)NC1CCCC1	–	·	·	–	–	–
CCOc1ccccc1C(N)=O	–	·	·	–	–	–
c1ccc(-n2ncc3c(NCCN4CCCCC4)ncnc32)cc1	25.1µM	–	–	–	–	–
Brc1ccccc1-c1nnc2sc(-c3ccc4c(c3)OCCO4)nn12	32µM	–	–	?	–	–
Cc1ccc(C(CC(=O)c2ccco2)SCCO)cc1 (stereo unspecified)	–	?	1.03e-08M	–	–	–
Nc1nc(SCC(=O)NCCCO)nc2sc3c(c12)CCC3	–	·	·	·	–	–
CCSc1nc2c(c(=O)[nH]1)C(c1ccccn1)C1=C(CC(C)(C)CC1=O)N2 (stereo unspecified)	32µM	1.8e-06M	2.1e-06M	–	–	–
COCCNc1ncnc2ccc(-c3cccc(OC)c3)cc12	25µM	–	–	–	–	–
CC(C)(c1cc(Br)c(O)c(Br)c1)c1cc(Br)c(O)c(Br)c1	10µM	·	·	?	–	15.8µM
Cc1ccc(C2C3=C(CCCC3=O)Nc3nc(SCC(=O)NCc4ccco4)[nH]c(=O)c32)cc1 (stereo unspecified)	20µM	3.6e-07M	3.9e-07M	?	–	?
Cc1ccc(NCN2C(=O)C3C4C=CC(C4)C3C2=O)cc1 (stereo unspecified)	–	·	·	?	–	–[11.4 µM]
O=C(COC(=O)c1cccnc1)Nc1ccc(F)cc1	–	–	–	–	–	–
CCc1cc2c(=O)c(-c3nc4ccccc4n3C)c(C)oc2c(CN2CCN(C)CC2)c1O	?	1.2e-07M	9.6e-08M	–	–	–
CNC(=O)CSc1nnc(-c2cc3c(C)nn(-c4ccccc4)c3s2)n1C	–	–	–	–	–	–
COC(=O)C1CCN(C(=O)c2cc(OC)c(OC)c(OC)c2)CC1	–	–	–	–	–	–
Clc1ccccc1-c1nnc2sc(-c3ccc(Br)o3)nn12	–	–	–	–	–	–
Cc1csc(SCC(=O)Nc2cc(C(C)(C)C)nn2-c2ccccc2)n1	–	–	?	?	–	–
O=c1cc(-c2ccccc2)[nH]c2nc3ccccc3n12	25.1µM	4.1e-07M	3.74e-07M	–	–	–
COC(=O)/C=c1/sc2n(c1=O)CCN=2	32µM	?	?	–	–	?
CCOC(=O)c1[nH]c(C)c(C(=O)N2CCN(C(=O)OCC)CC2)c1CC	–	–	–	–	–	–
SMILES	HSD17B inh	4-MU autofl	A350 fluor	CRE Fsk mod	AID923	HADH2 inhib
COc1ccccc1-c1nnc(Nc2nc3c(OC)cccc3s2)o1	–	1.1e-06M	9.4e-07M	?	–	32µM
COc1cc(-c2nnc3sc(Cc4ccc(Cl)cc4)nn23)cc(OC)c1OC	–	–	–	2.5µM	–	10µM
N#Cc1cccc(NC(=O)N2CCCC3(CCN(C(=O)c4csnn4)CC3)C2)c1	–	–	–	–	–	–
O=C(NCC1CCCO1)c1ccccc1-c1nc(-c2ccccc2)no1 (stereo unspecified)	–	–	–	–	–	–
O=C(O)C[C@H](Cc1ccccc1)C(=O)O	–[11.4 µM]	–	–	–[7.6 µM]	–[11.5 µM]	–[11.4 µM]
Cn1c(=O)cc(SCC(=O)NCCCN2CCOCC2)c2ccccc21	–	–	–	–	–	–
COc1ccc(C2C3=C(Nc4ncnn42)c2ccccc2CC3)cc1OC (stereo unspecified)	–	?	?	–	–	?
CC(=O)CCc1ccc(OCCCCn2cncn2)cc1	–	–	?	–	–	–
CCc1cc2c(=O)c(-c3nc4ccccc4n3C)c(C(C)C)oc2c(CN2CCN(C)CC2)c1O	25µM	·	·	–	–	?
